Laboratory results taken from PubChem BioAssay.
Calls of active or inactive are those of the source.

Assays:
[1] = A549 cell viability effects, profiling panel, calcein-AM fluorescence, 48 h, basal (AID 1162); conditions: higher = more signal
[2] = adipocyte viability effects, profiling panel, cell-based, 3T3-L1 adipocytes, calcein-AM fluorescence, 48 h, basal (AID 1163); conditions: 3T3-L1 adipocytes viability, higher = more signal
[3] = HepG2 cell viability effects, profiling panel, calcein-AM fluorescence, 48 h, basal (AID 1164); conditions: higher = more signal
[4] = MM1S cell viability effects, profiling panel, calcein-AM fluorescence, 48 h, basal (AID 1165); conditions: higher = more signal;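 further: viability of MM1S multiple myeloma cells under basal unstimulated conditions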
[5] = basal RPMI8226 viability, no added stimulus, profiling panel, cell-based, calcein-AM fluorescence, 48 h, PK04 Diversity Set (AID 1166); conditions: RPMI8226 myeloma viability, higher = more signal;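 further: cells grown under basal conditions without added stimulus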
[6] = basal HepG2 mitochondrial membrane potential changes, profiling panel, cell-based, JC-1 fluorescence, 24 h, 100 nL compound (AID 1167); conditions: higher = more signal
[7] = basal 3T3-L1 adipocyte mitochondrial potential changes, profiling panel, cell-based, JC-1 fluorescence, 3T3-L1 adipocytes, 24 h, 100 nL compound (AID 1168); conditions: JC-1 mitochondrial fluorescence, higher = more signal, called active from +8 up or from −8 down
[8] = basal RPMI8226 mitochondrial membrane potential changes, profiling panel, cell-based, JC-1 fluorescence, 24 h, 100 nL compound (AID 1169); conditions: RPMI8226 myeloma, JC-1 mitochondrial potential fluorescence, higher = more signal
[9] = basal MM1S mitochondrial membrane potential changes, profiling panel, cell-based, JC-1 fluorescence, 24 h, 100 nL compound (AID 1170); conditions: higher = more signal
[10] = A549 lung cancer cell viability effects, profiling panel, resazurin fluorescence, 24 h, PK04 Diversity Set (AID 1171); conditions: higher = more signal, called active from +8 up or from −8 down
Further: test concentration not given here.

Row | SMILES | z-score [1] | z-score [2] | z-score [3] | z-score [4] | z-score [5] | z-score [6] | z-score [7] | z-score [8] | z-score [9] | z-score [10]
1 | CO[C@@H]1COC(=O)CC=C[C@@H](C)[C@@H]2C=C[C@H](O)[C@@H](COC(=O)[C@H](C)NC(=O)CC=C[C@H]1C)O2 | 0.495 | 0.29 | -0.857 | 0.23 | 0.706 | -0.086 | -1.62 (inactive) | 0.583 | -0.385 | 0.612 (inactive)
2 | COC(=O)CC=C[C@H](C)[C@H](CO)NS(=O)(=O)c1ccc(C)cc1 | -0.595 | 0.41 | -0.392 | 0.165 | 0.364 | -0.976 | -0.0535 (inactive) | -0.49 | 0.604 | -0.711 (inactive)
3 | O=C1[C@H]2[C@H]3[C@H](O)[C@H](O)CC(=NOC[C@@H](O)COCc4ccco4)[C@@H]3CC[C@H]2C(=O)N1c1ccc(F)cc1F | -0.2 | 0.165 | -1.22 | 0.136 | -1.11 | 0.42 | -0.116 (inactive) | -0.0126 | -0.221 | 0.24 (inactive)
4 | COC(=O)CC=C[C@@H](C)[C@@H](C=NO[C@@H](C)c1cc(-c2c(C)cc(C)cc2C)no1)OC | -0.542 | 1.05 | -0.618 | 0.0635 | -0.466 | -1.13 | -0.613 (inactive) | -0.549 | -1.19 | 0.16 (inactive)
5 | CC(C)CON=C1C[C@@H](O)[C@@H](O)[C@@H]2[C@@H]3C(=O)N(C[C@@H]4CCCO4)C(=O)[C@@H]3CC[C@H]12 | -0.31 | -0.528 | -0.222 | 0.12 | -0.259 | -0.637 | -1.27 (inactive) | 0.347 | 0.0335 | 0.322 (inactive)
6 | O=C1[C@H]2[C@H]3[C@H](O)[C@H](O)CC(=NO[C@@H]4O[C@H](CO)[C@@H](O)[C@H](O)[C@H]4O)[C@H]3CC[C@H]2C(=O)N1Cc1ccc2c(c1)OCO2 | 1.26 | -1 | -0.254 | -0.19 | 0.0119 | -0.102 | 0.48 (inactive) | -0.0781 | -1.13 | 0.443 (inactive)
7 | CO[C@@H]1COC(=O)CCC[C@@H](C)[C@H](OC)COC(=O)CCC[C@H]1C | -0.378 | -0.465 | -0.125 | -0.197 | 0.239 | -0.075 | -0.996 (inactive) | 0.822 | -0.162 | 0.183 (inactive)
8 | [N-]=[N+]=Nc1ccccc1C[C@@]1(C(N)=O)N=C(c2ccc(OCCCO)cc2)O[C@@H]1c1ccccc1 | -0.391 | 1.73 | -0.515 | -2.86 | -2.94 | 0.57 | -0.433 (inactive) | -0.778 | -0.988 | -0.732 (inactive)
9 | CCc1cccc(NC(=O)O[C@H]2[C@H](OC(=O)Nc3ccc4c(c3)OCO4)[C@@H](OC(=O)Nc3ccc4c(c3)OCO4)[C@@H](OC)O[C@@H]2CO)c1 | -1.1 | 0.29 | -1.66 | -1.33 | -0.976 | 0.0535 | 0.892 (inactive) | -0.806 | -0.503 | 0.735 (inactive)
10 | Cn1cccc1C(O)C1C=CC2C(=O)NC(=O)C2N1Nc1ccccn1 (stereo not given) | -1.77 | -0.0273 | -2.88 | -1.99 | -3.88 | -4.01 | 1.73 (inactive) | -1.11 | -1.88 | -1.14 (inactive)
11 | COC(=O)[C@@H]1CC[C@H](C)[C@@H](c2ccc(C)cc2)N1C(=O)c1ccc(C=NOC(C)CN2CCCCc3nc(C)c(C)cc32)cc1 (stereo not given in full) | -1.19 | -0.0501 | -2.59 | -2.73 | -4 | -0.414 | -1.72 (inactive) | -1.16 | -1.54 | 2.21 (inactive)
12 | O=C1C2C=CC(C(O)c3ccc([N+](=O)[O-])cc3)N(Nc3ccc([N+](=O)[O-])cc3)C2C(=O)N1c1ccccc1 (stereo not given) | -0.682 | -1.1 | 0.0069 | -0.0432 | -1.81 | -2.27 | -2.73 (inactive) | -1.01 | -1.48 | -0.402 (inactive)
13 | CCOC(=O)NN=C1C[C@@H](O)[C@@H](O)[C@@H]2[C@@H]3C(=O)N(C[C@@H]4CCCO4)C(=O)[C@@H]3CC[C@@H]12 | 0.0693 | -0.637 | 0.473 | 0.157 | 0.549 | 1.06 | 0.491 (inactive) | 0.248 | -0.895 | -0.175 (inactive)
14 | CC(CCN1CCc2nc(-c3ccccc3)c(-c3ccccc3)cc2C1)=NOC(C)CN1CCCCc2nc(C)c(C)cc21 (stereo not given) | 0.646 | 0.659 | 0.797 | -1.82 | -0.19 | 4.98 | -1.28 (inactive) | 0.303 | 0.108 | 0.935 (inactive)
15 | COc1ccc([Si](C)(C)[C@@H]2[C@@H](CCO)O[C@]3(C(=O)N(Cc4ccc(NC(C)=O)cc4)c4ccccc43)[C@H]2C)cc1 | -1.98 | 1.37 | -2.77 | -2.47 | -3.9 | -1.29 | -0.0969 (inactive) | -1.18 | -1.93 | -3.2 (inactive)
16 | CCOC(=O)[C@H](Cc1ccccc1)NC(=O)CCC1CC(OC(=O)NCc2ccc3c(c2)OCO3)CC2(CCCC(COC(=O)NCc3cccc(C(F)(F)F)c3)O2)O1 (stereo not given in full) | 0.46 | 1.24 | -0.526 | 0.706 | -2.18 | 2.06 | -0.56 (inactive) | 0.918 | -0.622 | -0.0224 (inactive)
